Measurements reported in the supplement of paper PMC8728848.
Shown is part of a subset that was picked to be rich in the strongest signals.

Legend:
Assay in all cases: glycan array binding signal (z-score within array); higher = stronger binding
Conditions in all cases: glycan notation: IUPAC condensed, linker removed
Fuc(a1-2)Gal(b1-4)GlcNAc = molecular target: Fuc(a1-2)Gal(b1-4)GlcNAc
How it was run: (§1)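 Arrays were curated from the Consortium for Functional Glycomics database, 3228 in total, and kept only where the protein sequence was available. Binding is expressed as a within-array Z-score. This score was averaged across arrays of the same protein sequence at different concentrations or buffers and across linkers, and negative values can be read as non-binding.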

[1] = molecular target: Fuc(a1-2)Gal(b1-4)GlcNAc(b1-2)[Fuc(a1-2)Gal(b1-4)GlcNAc(b1-4)]Man(a1-3)[Fuc(a1-2)Gal(b1-4)GlcNAc(b1-2)Man(a1-6)]Man(b1-4)GlcNAc(b1-4)GlcNAc
How it was run: as §1

[2] = molecular target: Fuc(a1-2)[Gal(a1-3)]Gal(b1-4)[Fuc(a1-3)]Glc
How it was run: as §1

[3] = molecular target: Fuc(a1-2)[GalNAc(a1-3)]Gal(b1-3)GlcNAc(b1-2)Man(a1-3)[Fuc(a1-2)[GalNAc(a1-3)]Gal(b1-3)GlcNAc(b1-2)Man(a1-6)]Man(b1-4)GlcNAc(b1-4)GlcNAc
How it was run: as §1

[4] = molecular target: Fuc(a1-3)[Gal(b1-4)]GlcNAc
How it was run: as §1

[5] = molecular target: Fuc(a1-3)[Gal(b1-4)]GlcNAc(b1-3)Gal(b1-3)[Fuc(a1-4)]GlcNAc
How it was run: as §1

[6] = molecular target: Gal(a1-3)[Gal(a1-4)]Gal(b1-4)GlcNAc
How it was run: as §1

Gal(a1-6)Glc = molecular target: Gal(a1-6)Glc
How it was run: as §1

[7] = molecular target: Gal(b1-3)GlcNAc(b1-2)[Gal(b1-3)GlcNAc(b1-6)]Man(a1-6)[Gal(b1-3)GlcNAc(b1-2)Man(a1-3)]Man(b1-4)GlcNAc(b1-4)GlcNAc
How it was run: as §1

[8] = molecular target: Gal(b1-4)GlcNAc(b1-2)[Gal(b1-4)GlcNAc(b1-6)]Man(a1-6)[Gal(b1-4)GlcNAc(b1-2)Man(a1-3)]Man(b1-4)GlcNAc(b1-4)GlcNAc
How it was run: as §1

[9] = molecular target: Gal(b1-4)GlcNAc(b1-3)Gal(b1-4)Glc
How it was run: as §1

[10] = molecular target: Gal(b1-4)GlcNAc(b1-3)Gal(b1-4)[Fuc(a1-3)]GlcNAc(b1-3)Gal(b1-4)[Fuc(a1-3)]GlcNAc
How it was run: as §1

Gal3S(b1-4)GlcNAc = molecular target: Gal3S(b1-4)GlcNAc
How it was run: as §1

[11] = molecular target: Gal3S(b1-4)[Fuc(a1-3)]Glc6S
How it was run: as §1

GalNAc(b1-3)Gal = molecular target: GalNAc(b1-3)Gal
How it was run: as §1

[12] = molecular target: GalNAc(b1-3)Gal(a1-4)Gal(b1-4)GlcNAc(b1-3)Gal(b1-4)Glc
How it was run: as §1

[13] = molecular target: GlcNAc(a1-4)Gal(b1-4)GlcNAc(b1-3)Gal(b1-4)GlcNAc(b1-3)Gal(b1-4)GlcNAc
How it was run: as §1

[14] = molecular target: GlcNAc(b1-2)Man(a1-3)[GlcNAc(b1-2)Man(a1-6)]Man(b1-4)GlcNAc(b1-4)GlcNAc
How it was run: as §1

[15] = molecular target: GlcNAc(b1-2)[GlcNAc(b1-4)]Man(a1-3)[GlcNAc(b1-4)][GlcNAc(b1-2)[GlcNAc(b1-6)]Man(a1-6)]Man(b1-4)GlcNAc(b1-4)GlcNAc
How it was run: as §1

[16] = molecular target: GlcNAc(b1-3)Gal(b1-4)GlcNAc(b1-3)Gal(b1-4)GlcNAc
How it was run: as §1

Kdn(a2-3)Gal(b1-3)GalNAc = molecular target: Kdn(a2-3)Gal(b1-3)GalNAc
How it was run: as §1

Kdn(a2-3)Gal(b1-4)GlcNAc = molecular target: Kdn(a2-3)Gal(b1-4)GlcNAc
How it was run: as §1

[17] = molecular target: Man(a1-2)Man(a1-2)Man(a1-3)Man
How it was run: as §1

[18] = molecular target: Man(a1-2)Man(a1-2)Man(a1-6)[Man(a1-3)]Man
How it was run: as §1

[19] = molecular target: Man(a1-2)Man(a1-3)[Man(a1-2)Man(a1-6)]Man
How it was run: as §1

[20] = molecular target: Man(a1-2)Man(a1-3)[Man(a1-2)Man(a1-6)]Man(a1-6)[Man(a1-2)Man(a1-2)Man(a1-3)]Man
How it was run: as §1

[21] = molecular target: Man(a1-2)Man(a1-3)[Man(a1-2)Man(a1-6)]Man(a1-6)[Man(a1-2)Man(a1-2)Man(a1-3)]Man(b1-4)GlcNAc(b1-4)GlcNAc
How it was run: as §1

[22] = molecular target: Man(a1-2)Man(a1-3)[Man(a1-6)]Man(a1-6)[Man(a1-2)Man(a1-3)]Man(b1-4)GlcNAc(b1-4)GlcNAc
How it was run: as §1

[23] = molecular target: Man(a1-2)Man(a1-6)[Man(a1-3)]Man(a1-6)[Man(a1-2)Man(a1-2)Man(a1-3)]Man
How it was run: as §1

[24] = molecular target: Man(a1-2)Man(a1-6)[Man(a1-3)]Man(a1-6)[Man(a1-2)Man(a1-2)Man(a1-3)]Man(b1-4)GlcNAc(b1-4)GlcNAc
How it was run: as §1

[25] = molecular target: Man(a1-3)[Man(a1-6)]Man(a1-6)[Man(a1-2)Man(a1-3)]Man(b1-4)GlcNAc(b1-4)GlcNAc
How it was run: as §1

[26] = molecular target: Man(a1-3)[Man(a1-6)]Man(b1-4)GlcNAc(b1-4)GlcNAc
How it was run: as §1

[27] = molecular target: Neu5Ac(a2-3)Gal(b1-3)[Fuc(a1-4)]GlcNAc(b1-3)Gal(b1-3)[Fuc(a1-4)]GlcNAc
How it was run: as §1

[28] = molecular target: Neu5Ac(a2-3)Gal(b1-4)GlcNAc(b1-6)[Gal(b1-3)]GalNAc
How it was run: as §1

[29] = molecular target: Neu5Ac(a2-6)Gal(b1-4)GlcNAc(b1-2)Man(a1-3)[GlcNAc(b1-2)Man(b1-4)GlcNAc(b1-2)Man(a1-6)]Man(b1-4)GlcNAc(b1-4)GlcNAc
How it was run: as §1

[30] = molecular target: Neu5Ac(a2-6)GlcNAc(b1-4)GlcNAc(b1-4)GlcNAc
How it was run: as §1

[31] = molecular target: Neu5Ac(a2-8)Neu5Ac(a2-3)Gal(b1-3)GalNAc(b1-4)[Neu5Ac(a2-8)Neu5Ac(a2-3)]Gal(b1-4)Glc
How it was run: as §1

[32] = molecular target: Neu5Ac(a2-8)Neu5Ac(a2-8)Neu5Ac(a2-3)Gal(b1-4)Glc
How it was run: as §1

[33] = molecular target: Neu5Ac(a2-8)Neu5Ac(a2-8)Neu5Ac(a2-8)Neu5Ac(a2-3)[GalNAc(b1-4)]Gal(b1-4)Glc
How it was run: as §1

Neu5Ac(b2-6)GalNAc = molecular target: Neu5Ac(b2-6)GalNAc
How it was run: as §1

[34] = molecular target: Neu5Gc(a2-3)Gal(b1-3)[Fuc(a1-4)]GlcNAc
How it was run: as §1

Neu5Gc(a2-3)Gal(b1-4)Glc = molecular target: Neu5Gc(a2-3)Gal(b1-4)Glc
How it was run: as §1

B1: Gz-CVNH (Gibberella zeae) (protein)
chain: MGSSHHHHHHSSGLVPRGSHMGNFHESSNNIWLEDGHILHAECGNGEGDYVESTLDLDYYIGNDDGSFSWGGENFSGSASNITLDIEGDDNIPVLRAELNPMDGDPVEANVNLSERIGNDCGTLIFLA
- glycan array binding signal (z-score) (Fuc(a1-2)Gal(b1-4)GlcNAc): -0.133
- glycan array binding signal (z-score) [1]: -0.106
- glycan array binding signal (z-score) [2]: -0.109
- glycan array binding signal (z-score) [3]: -0.121
- glycan array binding signal (z-score) [4]: -0.14
- glycan array binding signal (z-score) [5]: -0.114
- glycan array binding signal (z-score) [6]: -0.135
- glycan array binding signal (z-score) (Gal(a1-6)Glc): -0.128
- glycan array binding signal (z-score) [7]: -0.096
- glycan array binding signal (z-score) [8]: -0.094
- glycan array binding signal (z-score) [9]: -0.114
- glycan array binding signal (z-score) [10]: -0.14
- glycan array binding signal (z-score) (Gal3S(b1-4)GlcNAc): -0.166
- glycan array binding signal (z-score) [11]: 0.005
- glycan array binding signal (z-score) (GalNAc(b1-3)Gal): -0.146
- glycan array binding signal (z-score) [12]: -0.132
- glycan array binding signal (z-score) [13]: -0.131
- glycan array binding signal (z-score) [14]: -0.129
- glycan array binding signal (z-score) [15]: -0.112
- glycan array binding signal (z-score) [16]: -0.14
- glycan array binding signal (z-score) (Kdn(a2-3)Gal(b1-3)GalNAc): -0.14
- glycan array binding signal (z-score) (Kdn(a2-3)Gal(b1-4)GlcNAc): -0.117
- glycan array binding signal (z-score) [17]: 3.53
- glycan array binding signal (z-score) [18]: 7.75
- glycan array binding signal (z-score) [19]: 1.63
- glycan array binding signal (z-score) [20]: 12.7
- glycan array binding signal (z-score) [21]: 2.82
- glycan array binding signal (z-score) [22]: 5.4
- glycan array binding signal (z-score) [23]: 9.9
- glycan array binding signal (z-score) [24]: 8.33
- glycan array binding signal (z-score) [25]: 1.34
- glycan array binding signal (z-score) [26]: -0.119
- glycan array binding signal (z-score) [27]: -0.074
- glycan array binding signal (z-score) [28]: -0.115
- glycan array binding signal (z-score) [29]: -0.09
- glycan array binding signal (z-score) [30]: -0.14
- glycan array binding signal (z-score) [31]: -0.156
- glycan array binding signal (z-score) [32]: -0.128
- glycan array binding signal (z-score) [33]: -0.142
- glycan array binding signal (z-score) (Neu5Ac(b2-6)GalNAc): -0.108
- glycan array binding signal (z-score) [34]: -0.134
- glycan array binding signal (z-score) (Neu5Gc(a2-3)Gal(b1-4)Glc): -0.113
